# In PubChem BioAssay:
# Activity calls are given as the source filed them. No rule for the calls is given here.
# Target: Pantothenate synthetase (Mycobacterium tuberculosis (strain ATCC 25618 / H37Rv)) (UniProt P9WIL5)
# Test: Recombinant Mtb pantothenate synthetase (PanC) inhibitors, coupled enzyme, confirmatory (AID 375);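 also: 0% = full reaction with vehicle and 100% = no enzyme background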
# Conditions: coupled enzyme assay; at 10 µM, hits give high values
# Chain of Pantothenate synthetase (Mycobacterium tuberculosis (strain ATCC 25618 / H37Rv)) (P9WIL5 whole entry, looked up): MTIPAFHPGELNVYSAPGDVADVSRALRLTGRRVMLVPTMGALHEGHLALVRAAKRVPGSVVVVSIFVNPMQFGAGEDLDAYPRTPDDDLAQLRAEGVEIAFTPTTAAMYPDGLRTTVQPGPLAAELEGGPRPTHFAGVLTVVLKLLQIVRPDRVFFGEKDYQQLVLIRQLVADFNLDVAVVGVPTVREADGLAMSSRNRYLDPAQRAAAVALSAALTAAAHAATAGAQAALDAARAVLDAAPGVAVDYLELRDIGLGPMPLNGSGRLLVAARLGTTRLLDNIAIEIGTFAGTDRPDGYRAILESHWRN
row,Compound,inhibition
1,COc1ccccc1N1CCN(Cc2nc(N)nc(Nc3ccc(C)c(Cl)c3)n2)CC1,3% (inactive)
2,CCOC(=O)Cc1ccc(NS(=O)(=O)c2ccc(SC)cc2)cc1,0% (inactive)
3,CCOCCCNC(=O)c1ccc2c(c1)N(Cc1ccccc1)C(=O)CS2=O (stereo not given),0% (inactive)
4,Cc1noc(COc2ccccc2OCC(O)CNC(C)(C)C)n1 (stereo not given),4% (inactive)
5,O=C(O)c1cccc(NC(=O)C2C3C=CC(C3)C2C(=O)OCC(F)(F)C(F)F)c1 (stereo not given),5% (inactive)
6,CCOc1ccc(N2C(=O)CC(N3CC(C)OC(C)C3)C2=O)cc1 (stereo not given),0% (inactive)
7,CS(=O)(=O)N(CC(=O)N1CCN(c2cccc(Cl)c2)CC1)C1CCCCC1,0% (inactive)
8,COCCn1c(=N)c(C(=O)NCCc2ccccc2)cc2c(=O)n3cccc(C)c3nc21,3% (inactive)
9,CC(=O)N1CCN(c2ccc(N=Cc3c(O)n(Cc4ccccc4)c(=O)[nH]c3=O)cc2)CC1,0% (inactive)
10,CCCn1c(SCC(=O)NCc2ccco2)nc2c1c(=O)n(C)c(=O)n2C,11% (inactive)
11,Cc1cc(C)n2nc(S(=O)(=O)N(C)Cc3ccccc3)nc2n1,0% (inactive)
12,O=S(=O)(c1ccc(N2CCN(c3ccc(F)cc3)CC2)cc1)N1CCCC1,0% (inactive)
13,CC(=O)c1ccc(NC(=O)C2CCN(S(=O)(=O)c3cccc4cccnc34)CC2)cc1,4% (inactive)
14,COc1ccc(S(=O)(=O)Nc2ccc(F)c(Cl)c2)cc1OC,0% (inactive)
15,O=C1CCn2nc(-c3ccc(Cl)cc3)cc2N1,0% (inactive)
16,Cc1occc1C(=O)Nc1cccc2ccccc12,0% (inactive)
17,Cc1cc(NS(=O)(=O)c2ccc(Nc3nc(-c4sc(N)nc4C)cs3)cc2)no1,4% (inactive)
18,CCOC(=O)c1ccc(NS(=O)(=O)c2ccc3c(c2)oc(=O)n3C)cc1,0% (inactive)
19,Cc1cc(C(F)F)n2nc(C(=O)Nc3ccc(S(=O)(=O)N4CCCCCC4)cc3)nc2n1,1% (inactive)
20,CCc1nnc(NC(=O)CSc2nnc(-c3cc4ccccc4cc3O)n2CC)s1,6% (inactive)

row,Compound,inhibition
1,CN(C)S(=O)(=O)c1ccc2c(c1)c(=O)c(C(=O)NCCCN1CCCCCC1)cn2C,0% (inactive)
2,CCOC(=O)c1cc(CC)sc1NC(=O)CCC(=O)O,2% (inactive)
3,CCc1cccc(NC(=O)C2CCCN(S(=O)(=O)c3c(C)[nH]c(=O)[nH]c3=O)C2)c1 (stereo not given),4% (inactive)
4,Cc1ccc(-n2nnnc2SCC(=O)c2cc(C)n(-c3cc(C)on3)c2C)cc1,4% (inactive)
5,NS(=O)(=O)c1cc2c(cc1Cl)NC(CSCc1ccccc1)=NS2(=O)=O,0% (inactive)
6,Cc1cc(=O)n(CC(C)C)c(O)c1C#N,0% (inactive)
7,CC(=O)c1cccc(NC(=O)CCOc2ccccc2)c1,1% (inactive)
8,CC1(C)CC(=O)CC(C2(O)C(=O)N(Cc3ccccc3)c3ccccc32)O1 (stereo not given),0% (inactive)
9,CCN1CCN(CCCNC(=O)c2cn(CCOC)c(=O)c3c2c2ccccc2n3C)CC1,0% (inactive)
10,O=C(CSc1nc(-c2ccccc2)cs1)NC(=O)NCc1ccco1,0% (inactive)
11,CCOC(=O)N1CCN(c2cc3nccnc3cc2F)CC1,6% (inactive)
12,Cc1nc2sc(C(c3cccc(F)c3)N3CCOCC3)c(O)n2n1 (stereo not given),0% (inactive)
13,Cc1c(NC(=O)C(C)Oc2ncnc3ccccc23)c(=O)n(-c2ccccc2)n1C (stereo not given),0% (inactive)
14,CC(Oc1ccc(Cl)cc1Cl)c1nc(-c2ccc(NC(=O)c3cccnc3)cc2)no1 (stereo not given),3% (inactive)
15,CC(NC(=O)c1cc2c(=O)n(C)c3ccccc3c2n1C)c1ccc2c(c1)OCCO2 (stereo not given),3% (inactive)
16,COc1ccc(C2=Nn3c(nnc3-c3cccnc3)SC2)cc1,0% (inactive)
17,COc1cc(C(=O)Nc2ccc(-n3cnnn3)c(C)c2)cc(OC)c1OC,0% (inactive)
18,CCOCCCNC(=O)C(c1ccc(C)cc1)N(Cc1ccc2c(c1)OCO2)C(=O)c1cnccn1 (stereo not given),0% (inactive)
19,C[C@H](NC(=O)Nc1cccc(C(F)(F)F)c1)C(=O)O,0% (inactive)
20,COc1ccc(NC(=O)CSc2nc(C)cc(C(F)(F)F)n2)cc1,0% (inactive)
